PubChem BioAssay
Values without a mark were called inactive. No rule for the calls is given here.

Molecular target: L-lactate dehydrogenase (Plasmodium falciparum (isolate CDC / Honduras)) (UniProt Q27743)
Assay: PfLDH activity inhibition – cell lysate, 3D7 strain, counter-screen for P. falciparum growth inhibition project (AID 2304);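 also: 0% = vehicle and 100% = reference inhibitor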
Details: P. falciparum 3D7 crude extract, LDH APAD/NBT absorbance; at 2 µM; active compounds read high

Chain of L-lactate dehydrogenase (Plasmodium falciparum (isolate CDC / Honduras)) (Q27743 whole entry, looked up): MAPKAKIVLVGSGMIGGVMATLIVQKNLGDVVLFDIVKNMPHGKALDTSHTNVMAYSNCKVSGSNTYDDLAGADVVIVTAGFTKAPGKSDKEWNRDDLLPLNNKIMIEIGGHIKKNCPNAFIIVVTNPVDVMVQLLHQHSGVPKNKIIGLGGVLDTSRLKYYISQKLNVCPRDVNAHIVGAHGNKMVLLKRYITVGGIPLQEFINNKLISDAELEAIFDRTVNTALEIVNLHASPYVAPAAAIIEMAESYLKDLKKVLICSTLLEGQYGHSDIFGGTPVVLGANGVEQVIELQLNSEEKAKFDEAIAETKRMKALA

Structure (SMILES) | inhibition
CCn1c(Cc2ccccc2)nnc1SCC(=O)N1c2ccccc2Sc2ccccc21 | -1%
CCCc1ccc(S(=O)(=O)NC2CCN(c3ccnc(Nc4ccc(OC)cc4)n3)C2)cc1 (configuration not stated) | 0%
CCc1cc2c(O)c([N+](=O)[O-])c(=O)oc2cc1OCCCCCOc1cc2oc(=O)c([N+](=O)[O-])c(O)c2cc1CC | -1%
CCCCOc1ccc(C(O)C(CN2CCCCC2)c2ccccc2)cc1 (configuration not stated) | 3%
O=C(Cc1cccs1)NCC(c1ccccc1Cl)c1c[nH]c2ccccc12 (configuration not stated) | 1%
O=C(Nc1ccc(OC2CCN(Cc3ccc(F)cc3)CC2)cc1)c1cccs1 | -2%
Cc1cc(C(F)(F)F)n2nc(C(=O)N(Cc3cncn3Cc3cccc(F)c3)CC3CC3)cc2n1 | 3%
O=C(/C=C/c1ccc(Cl)c(Cl)c1)NCCCCCN1CCCN(C(=O)Nc2ccc(F)c(Cl)c2)CC1 | 1%
COc1ccc(CN2CCC(NCc3cccc(C(F)(F)F)c3)CC2)cc1 | 0%
Cc1cccc2[nH]c(-c3cccc(-c4cccc(NC(=O)C5CC(=O)Nc6ccccc65)c4)c3)nc12 (configuration not stated) | 0%
COc1ccc2ccccc2c1C=NNc1ccnc2cc(Cl)ccc12 | -5%
Cc1nn(-c2ccc(Cl)cc2)c2[nH]c(CN3CCN(c4cccc(Cl)c4)CC3)cc(=O)c12 | -3%
O=C(Nc1cccc(CN2CCCN(Cc3ccc(O)cc3)CC2)c1)c1cc(F)cc(F)c1 | 0%
CC(C)N(CCOc1ccc2c(c1)N(C(=O)Nc1cc(Br)cc(C(F)(F)F)c1)CC2)C(C)C | 5%
Cc1ccc2cc(NC(=O)CCCCCCCON3C(N)=NC(N)=NC34CCCCC4)ccc2n1 | 3%
CCOc1ccc(-c2cc3nc(C4CCNCC4)c(C(=O)Nc4ccc(C)cc4Cl)cn3n2)cc1 | 2%
COc1ccccc1CNc1nc(Nc2ccccc2C)nc2ccccc12 | -1%
O=C(/C=C/c1ccccc1)N1CCOC(CCN2CCC(c3ccccc3)CC2)(c2ccc(Cl)c(Cl)c2)C1 (configuration not stated) | 2%
COCCCNc1sc(S(=O)(=O)c2ccccc2)nc1S(=O)(=O)c1ccc(Cl)cc1 | 4%

Structure (SMILES) | inhibition
CC(C)c1ccc(NC(=O)c2ccc(C(=O)NCC3CCN(CC4CCCCC4)CC3)cc2)cc1 | -3%
CCOC(=O)C(NC(=O)c1ccc([N+](=O)[O-])o1)C(C)C (configuration not stated) | 0%
O=C(Nc1cccc(OCCN2CCCC2)c1)Nc1ccc(Cl)c(Cl)c1 | -5%
COc1ccc2ccccc2c1CNCC1CCN(CC2CCCCC2)CC1 | -3%
COc1cc2c(cc1S(=O)(=O)c1ccc(NC(=O)Nc3ccc(F)cc3)cc1)CCN(C)CC2 | -5%
CCNc1cc(C(=O)N[C@@H](Cc2ccoc2)[C@H](O)CNC(C)CCCC(C)C)cc(N2CCCCS2(=O)=O)c1 (some centres not stated) | 0%
O=c1cc(NCCC(CNCc2ccc(Br)o2)NCc2cc(Br)cc(Br)c2)[nH]c2ccccc12 (configuration not stated) | 6%
CCNc1cc(C(=O)N[C@@H](Cc2ccccc2)[C@H](O)CNC(C)(C)CC(C)(C)C)c(F)c(N2CCCCS2(=O)=O)c1 | -1%
CS(=O)(=O)c1ccc(CCNCc2ccc(-c3ccc(CN(C(=O)C4CC(=O)c5ccccc54)C4CCN(Cc5ccccc5)CC4)cc3)nc2)cc1 (configuration not stated) | 9%
O=C(NC1CCCCC1)N(Cc1ccc(-c2ccc(CNC3CCCC3)cc2)cc1)C1CCN(Cc2ccccc2)CC1 | 3%
CCCCCCCCc1[nH]c(C)c(Br)c(=O)c1Br | 2%
O=C1C[C@@H]([S@@](=O)Cc2nccs2)N1CCOCCCCCCc1ccc(Cl)cc1 | 1%
Cc1ccc2[nH]c3c(NCCCN4CCOCC4)ncnc3c2c1 | -3%
c1ccc2c(c1)CN(Cc1cc3ccccc3[nH]1)CC1(CCN(Cc3c[nH]c4cnccc34)CC1)O2 | -3%
CC1(C)N=C(N)N=C(N)N1OCCCc1cc(Cl)c(Cl)cc1Cl | 2%
O=C(NCc1ccc2c(c1)OCO2)c1nn(CCN2CCC(N3CCCC3)CC2)cc1-c1ccc(Cl)c(Cl)c1 | -2%
COc1ccc(N(c2nc(-c3cc(Cl)ccc3Cl)cs2)C2CCNC2)cc1 (configuration not stated) | 3%
O=S(=O)(c1cc(Cl)sc1Cl)N(CCC(O)(C(F)(F)F)C(F)(F)F)Cc1cccc(O)c1 | 5%
